From PubChem BioAssay
In the library only some 19% were active in any assay of this set; here they are far more common.
DT40 TDP1 CPT = qHTS for Inhibitors of human tyrosyl-DNA phosphodiesterase 1 (TDP1): qHTS in cells in presence of CPT; chicken DT40 Tdp1-/-;hTDP1 cells + 20 nM CPT, ATP luminescence, 48 h; Potency, µM (highest dose often 46.2 µM), for the others: top-dose activity change, negative = growth inhibition, actives largely listed as inhibitors; 420,000 tested, 12% active; AID 686979, 2013; note: potency is the fitted concentration of half-maximal effect; nearly all actives have a fitted effect of over 55% in size
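Cell growth measured by CellTiter-Glo luminescence after a minimum 48 h, 37 C compound exposure with 20 nM CPT in Tdp1-knockout DT40 cells stably expressing hTDP1, seeded 400/well; qHTS titration format.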
HT1080-NT tox = qHTS for induction of synthetic lethality in tumor cells producing 2HG: qHTS for the HT-1080-NT fibrosarcoma cell line | 360,000 tested, 1.6% active | Potency, µM (series often up to 46.1 µM), inactives show at the highest dose activity, negative = less viability, actives largely listed as cytotoxic | HT-1080-NT fibrosarcoma viability, CellTiter-Glo ATP luminescence, 48 h;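 note: NT is the 2HG producing partner of a matched IDH1 knockdown line; potency is the fitted concentration of half-maximal effect; 0% = DMSO-treated cells and -100% = media-only wells without cells; nearly all actives have a fitted effect of over 55% in size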
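HT-1080-NT fibrosarcoma cells (2HG-overproducing), 750 cells/well in RPMI with 5% FBS, dosed after 2 h and incubated 48 h at 37C. CellTiter-Glo luminescence normalized to DMSO and no-cell wells; concentration-response curves fitted and classed.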
IL1B secr inh = qHTS for Inhibitors of Inflammasome Signaling: IL-1-beta AlphaLISA Primary Screen; THP-1 LPS/ATP IL-1B secretion, AlphaLISA, 16 h; active compounds read low; AID 743279, 2014; activity change, % at 57.5 µM; 360,000 tested, 4.7% active; in the data active = activity change below about -50%; inconclusive = mostly about -30% to -49%
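THP-1 cells pretreated 1 hr with compounds (up to 57.5 uM final), then stimulated with LPS (250 ng/mL final) plus ATP (1.25 mM final); secreted IL-1B measured by AlphaLISA after 16 hr, decreased signal indicating inhibition.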
HT1080 IDH1KD tx = qHTS for induction of synthetic lethality in tumor cells producing 2HG: qHTS for the HT-1080-IDH1KD cell line. HT-1080 IDH1 knockdown viability, ATP luminescence, 48 h. Potency, µM (highest dose often 46.1 µM), for the others: at the highest dose activity, negative = toxicity, hits mostly cytotoxic. 360,000 tested, 2% active;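 note: potency is the fitted concentration of half-maximal effect; 0% = DMSO wells and -100% = cell-free medium wells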
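Cytotoxicity counter-line: IDH1KD HT-1080, 48 h, CellTiter-Glo. Curves classed by r2, magnitude and activity.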
DT40 TDP1 no CPT = qHTS for Inhibitors of human tyrosyl-DNA phosphodiesterase 1 (TDP1): qHTS in cells in absence of CPT. DT40 Tdp1-/- hTDP1 cells, no CPT, ATP luminescence, 48 h. Potency, µM (series often up to 46.2 µM), for inactives: at the top dose activity change, negative = growth inhibition, usual class: inhibitors. 420,000 tested, 15% active. AID 686978, 2013; note: potency is the fitted concentration of half-maximal effect; nearly all actives have a fitted effect of over 55% in size
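Chicken DT40 Tdp1-/- cells complemented with human TDP1, screened without camptothecin (DMSO vehicle only), 400 cells/well. Compounds pin-transferred, cells incubated at 37 °C for at least 48 hr. Growth read as ATP-dependent luminescence (CellTiter-Glo, 30 min at RT).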
* hit, by the source's call; [ ] = remark or other dose. Unless noted, calls come from the whole dose curve; as a rule, active = well fitted curve in the direction sought with a large enough effect; inconclusive = small, poorly fitted or top-dose-only effect, or another doubt; inactive = no such curve, though single readings can be large; an effect the other way counts as inactive or inconclusive. Unless noted, % is set by controls: 0 for no effect and ±100 for the full control effect.

`CN1CCN(c2ccc(Cl)cc2NC(=O)c2cc(=O)[nH]c3ccccc23)CC1` gave DT40 TDP1 CPT inconclusive, HT1080-NT tox -27%, IL1B secr inh -18, HT1080 IDH1KD tx 0% and DT40 TDP1 no CPT inconclusive.
Cc1cc(C)c2cc(CN(CCN(C)C)C(=O)Nc3ccccc3Cl)c(=O)[nH]c2c1 was read as DT40 TDP1 CPT inconclusive, HT1080-NT tox 0%, IL1B secr inh -24, HT1080 IDH1KD tx -9% and DT40 TDP1 no CPT 15µM*.
`CCOC(=O)[C@@H]1[C@H]2COc3ccccc3[C@H]2N2C(=O)N(c3ccc(F)cc3)C(=O)[C@]12C` gave DT40 TDP1 CPT -22%, HT1080-NT tox -3%, IL1B secr inh -8, HT1080 IDH1KD tx -4% and DT40 TDP1 no CPT -17%.
COc1ccc2ccccc2c1/C=N/NC(=O)c1ccc([N+](=O)[O-])cc1 was read as DT40 TDP1 CPT 0%, HT1080-NT tox 3%, IL1B secr inh -8, HT1080 IDH1KD tx 1% and DT40 TDP1 no CPT -20%.
Screening CCn1cc(S(=O)(=O)NCCc2ccccc2OC)cn1 returned DT40 TDP1 CPT -2%, HT1080-NT tox -1%, IL1B secr inh -2, HT1080 IDH1KD tx -3% and DT40 TDP1 no CPT 17%.
`COc1ccc(-c2cn[nH]c2-c2ccc(OC)cc2O)cc1` gave DT40 TDP1 CPT inconclusive, HT1080-NT tox inconclusive, IL1B secr inh -84*, HT1080 IDH1KD tx inconclusive and DT40 TDP1 no CPT inconclusive.
`O=C(C[C@@H]1C/C=C\CC[C@@H](Cc2ccc(F)cc2)C(=O)OC[C@@H]2CCCN2C1=O)N[C@H](CO)Cc1ccccc1` gave DT40 TDP1 CPT 16µM*, HT1080-NT tox -1%, IL1B secr inh -7, HT1080 IDH1KD tx -7% and DT40 TDP1 no CPT 18µM*.
`O=C(NCc1ccco1)c1ccc(-c2ccc(F)c(F)c2)c2ccoc12` gave DT40 TDP1 CPT inconclusive, HT1080-NT tox -20%, IL1B secr inh -16, HT1080 IDH1KD tx -22% and DT40 TDP1 no CPT 18µM*.
Screening COC(=O)C[C@H]1c2ccccc2S(=O)(=O)N1c1cccc(OC)c1 returned DT40 TDP1 CPT inconclusive, HT1080-NT tox 15%, IL1B secr inh 15, HT1080 IDH1KD tx 5% and DT40 TDP1 no CPT -18%.
`Cc1ccc(CN2C(=O)C(Cc3ccccc3)Nc3ncnc(N4CCN(c5ccccc5)CC4)c32)cc1` (stereo not given) gave DT40 TDP1 CPT inconclusive, HT1080-NT tox -6%, IL1B secr inh -17, HT1080 IDH1KD tx -2% and DT40 TDP1 no CPT inconclusive.
COCCn1c(=N)c(C(=O)NCCc2ccc(OC)cc2)cc2c(=O)n3cccc(C)c3nc21 was read as DT40 TDP1 CPT 23µM*, HT1080-NT tox -14%, IL1B secr inh -5, HT1080 IDH1KD tx -1% and DT40 TDP1 no CPT 29µM*.
Screening Nn1cnc2c(c1=O)C1(CCCCC1)Cc1ccccc1-2 returned DT40 TDP1 CPT 9.2µM*, HT1080-NT tox -10%, IL1B secr inh 0, HT1080 IDH1KD tx -10% and DT40 TDP1 no CPT 8.2µM*.
`O=C(c1cccs1)N1CCCC1` gave DT40 TDP1 CPT -3%, HT1080-NT tox 7%, IL1B secr inh -4, HT1080 IDH1KD tx 7% and DT40 TDP1 no CPT -13%.
Screening COc1cc(-c2noc(-c3ccc(N4CCOCC4)c([N+](=O)[O-])c3)n2)cc(OC)c1OC returned DT40 TDP1 CPT inconclusive and DT40 TDP1 no CPT 5.2µM*.
Screening O=C(CNc1ccc(F)cc1)N/N=C1\CCCc2ccccc21 returned DT40 TDP1 CPT 3%, HT1080-NT tox 0%, IL1B secr inh -18, HT1080 IDH1KD tx -9% and DT40 TDP1 no CPT inconclusive.
`Oc1ccc(N2CCN(Cc3c(-c4ccccc4)nc4ccccn34)CC2)cc1` gave DT40 TDP1 CPT inconclusive, HT1080-NT tox -19%, IL1B secr inh -12, HT1080 IDH1KD tx -18% and DT40 TDP1 no CPT 15µM*.
`CCCC1=Nc2cc(C(=O)NCCc3ccccc3)ccc2Sc2ccc(C)cc21` gave DT40 TDP1 CPT 4.6µM* and DT40 TDP1 no CPT 6.5µM*.
Screening Oc1cc(-c2nc3ccccc3s2)cc2c1OCCN(Cc1cccn1-c1ncccn1)C2 returned DT40 TDP1 CPT -5%[9.04 µM] and DT40 TDP1 no CPT 16µM*.
`Cc1ccccc1C(=O)OCc1cc(=O)n2c(C)csc2n1` gave DT40 TDP1 CPT -19% and DT40 TDP1 no CPT inconclusive.
For COc1cc(-c2ccc(N3C(c4ccsc4)=Cc4ccccc4C3CC(C)=O)cc2)cc(OC)c1OC (stereo not given) the results were DT40 TDP1 CPT inconclusive, HT1080-NT tox 0%, IL1B secr inh 0, HT1080 IDH1KD tx 12% and DT40 TDP1 no CPT inconclusive.
`CC(C)C[C@H](NC(=O)[C@H](CCc1ccccc1)NC(=O)CN1CCOCC1)C(=O)N[C@@H](Cc1ccccc1)C(=O)N[C@@H](CC(C)C)C(=O)[C@@]1(C)CO1` gave DT40 TDP1 CPT 0.0067µM* and DT40 TDP1 no CPT 0.0042µM*.
Cc1cccc(CNc2ncnc3[nH]ncc23)c1 was read as DT40 TDP1 CPT inconclusive, HT1080-NT tox -2%, IL1B secr inh 24, HT1080 IDH1KD tx -1% and DT40 TDP1 no CPT inconclusive.
CC(=O)n1cc(N(C(=O)CCl)c2ccc(C)cc2)c2ccccc21 was read as DT40 TDP1 CPT 3.3µM*, HT1080-NT tox 2.3µM*, IL1B secr inh -95*, HT1080 IDH1KD tx 2.9µM* and DT40 TDP1 no CPT 1.6µM*.
Screening Cc1ccc(NC(=O)C2(C)CCCN(C(C)C)C2)cc1C (stereo not given) returned DT40 TDP1 CPT -25%, HT1080-NT tox inconclusive, IL1B secr inh 0, HT1080 IDH1KD tx 8% and DT40 TDP1 no CPT inconclusive.
For O=C(Cn1c(-c2cncs2)nc2ccccc21)NCc1ccccc1 the results were DT40 TDP1 CPT 7%, HT1080-NT tox 3%, IL1B secr inh -5, HT1080 IDH1KD tx 4% and DT40 TDP1 no CPT -8%.
`COc1cccc(C(O)c2nc(-c3cc(F)cc(F)c3)cs2)c1` (stereo not given) gave DT40 TDP1 CPT 21µM*, HT1080-NT tox 0%, IL1B secr inh -20, HT1080 IDH1KD tx -1% and DT40 TDP1 no CPT inconclusive.
`COC(=O)[C@H](C)N(Cc1ccc(Cl)c(Cl)c1)S(=O)(=O)CCN1CCCC1` gave DT40 TDP1 CPT inconclusive, HT1080-NT tox -21%, IL1B secr inh -26, HT1080 IDH1KD tx -22% and DT40 TDP1 no CPT inconclusive.
C/C(=N\Nc1cccc2cccnc12)c1ccccn1 was read as DT40 TDP1 CPT 0.73µM*, HT1080-NT tox inconclusive, IL1B secr inh 31, HT1080 IDH1KD tx -26% and DT40 TDP1 no CPT 0.92µM*.
